From PubChem BioAssay
A selection: hits, their analogues and other compounds. The true share with any hit is near 12%.
BAZ2B inh = qHTS Assay for Inhibitors of BAZ2B; AID 504333, 2011; 360,000 tested, 4.4% active; Bromodomain adjacent to zinc finger domain protein 2B (Homo sapiens), Q9UIF8; Potency, µM (highest dose often 114 µM), for the others: at the highest dose activity change, negative = inhibition, usual class: inhibitors; AlphaScreen BAZ2B-H3K14Ac peptide displacement; also: % is scaled to controls: 0 for no effect and ±100 for the full control effect; nearly all actives have a fitted effect of over 60% in size
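Multi-concentration screen (max 110 uM) measuring displacement of acetylated histone H3 peptide from BAZ2B by AlphaScreen, using 50 nM protein, 50 nM peptide and 10 ug/mL streptavidin donor plus Ni-chelate acceptor beads.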
JMJD2A Tudor = qHTS Assay for Inhibitors of JMJD2A-Tudor Domain; AID 504339, 2011; AlphaScreen JMJD2A-Tudor / H3K4me3 peptide binding; Potency, µM (titrated, usually from 114 µM), for the others: top-dose activity change, negative = inhibition, actives largely listed as inhibitors; 390,000 tested, 4.4% active; also: % is scaled to controls: 0 for no effect and ±100 for the full control effect; nearly all actives have a fitted effect of over 50% in size
Sfp inh = qHTS Assay for Inhibitors of Bacillus subtilis Sfp phosphopantetheinyl transferase (PPTase) | 4'-phosphopantetheinyl transferase ffp (Bacillus subtilis), Q9F4F7 | Biochemical Sfp PPTase activity, qHTS | Potency, µM, without a hit: largest response in the series, negative = inhibition, usual class: inhibitors | 310,000 tested, 3.5% active;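 also: the enzyme is Sfp with the accession as filed and its product quenches rhodamine fluorescence; 0% = enzyme reaction without inhibitor and -100% = no enzyme wells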
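Sfp 15 nM + cpd, 15 min RT; start w/ rhodamine-CoA 5 uM, BHQ-2-YbbR 12.5 uM (final); 50 mM Hepes pH 7.6, 10 mM MgCl2, 0.01% NP-40, 0.01% BSA; read 525/598 nm at 0 and 30 min.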
G9a block = qHTS Assay for Inhibitors of Histone Lysine Methyltransferase G9a. Histone-lysine N-methyltransferase EHMT2 (Homo sapiens), Q96KQ7. G9a H3K9 monomethylation, AlphaScreen, 2 h. Potency, µM (titrated, usually from 102 µM), without a hit: at the highest dose activity, negative = inhibition, usual class: inhibitors. 350,000 tested, 8.8% active. AID 504332, 2011; also: % is scaled to controls: 0 for no effect and ±100 for the full control effect; nearly all actives have a fitted effect of over 75% in size
Target sequence (Q96KQ7 913-1193 limits assumed): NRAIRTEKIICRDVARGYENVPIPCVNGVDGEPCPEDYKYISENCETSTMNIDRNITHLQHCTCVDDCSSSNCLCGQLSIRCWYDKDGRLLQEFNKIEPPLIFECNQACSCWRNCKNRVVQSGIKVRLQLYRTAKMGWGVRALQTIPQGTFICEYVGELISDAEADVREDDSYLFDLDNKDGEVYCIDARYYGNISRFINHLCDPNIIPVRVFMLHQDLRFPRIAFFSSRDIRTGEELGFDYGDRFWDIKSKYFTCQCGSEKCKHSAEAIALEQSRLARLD
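AlphaScreen detection with an anti-monomethyl H3K9 antibody quantified product after a 2 h room-temperature reaction containing 500 nM biotinylated H3K9 peptide, 20 µM SAM and 20 nM enzyme, which had been preincubated 15 min with compound.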
HP1b chromo inh = HTS for Inhibitors of HP1-beta Chromodomain Interactions with Methylated Histone Tails. Chromobox protein homolog 1 (Homo sapiens), P83916. AlphaScreen HP1-beta / biotin-H3K9me3 peptide binding. Potency, µM (highest dose often 114 µM), for the others: top-dose activity change, negative = inhibition, actives largely listed as inhibitors. 390,000 tested, 0.56% active; also: nearly all actives have a fitted effect of over 70% in size
Target sequence (P83916 whole entry, looked up): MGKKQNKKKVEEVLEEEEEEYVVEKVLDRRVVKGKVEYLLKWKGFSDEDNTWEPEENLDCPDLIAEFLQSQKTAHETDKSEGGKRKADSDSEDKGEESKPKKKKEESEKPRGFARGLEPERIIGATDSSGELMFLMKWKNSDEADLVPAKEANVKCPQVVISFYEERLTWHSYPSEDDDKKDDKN
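HP1-beta protein (50 nM final) preincubated 30 min at room temperature with biotinylated H3(1-18)K9me3 peptide (50 nM) in PBS pH 7.4, 0.01% Tween-20, then compound added for 30 min. AlphaScreen streptavidin donor/nickel chelate acceptor beads (10 ug/mL final), 30 min dark, luminescence read.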
L3MBTL1 inh = qHTS Assay for the Inhibitors of L3MBTL1; AlphaScreen L3MBTL1–H3K9me1 peptide binding; Potency, µM (doses to about 57.1 µM), without a hit: top-dose activity, negative = inhibition, most hits filed as inhibitors; 230,000 tested, 0.66% active; also: % is scaled to controls: 0 for no effect and ±100 for the full control effect; nearly all actives have a fitted effect of over 60% in size
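AlphaScreen assay: L3MBTL1 (50 nM final) was preincubated 30 min at room temperature with biotinylated H3(1-15)K9me1 peptide (75 nM final), then 30 min with library compounds; streptavidin donor and nickel chelate acceptor beads (10 ug/mL final) added, 30 min dark.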
Active calls of the source: *; ? = inconclusive; . = no result given; [ ] = another dose, or the depositor's remark. Calls follow the shape of the dose curve; as a rule, active = well fitted curve in the direction sought with a large enough effect; inconclusive = small, poorly fitted or top-dose-only effect, or another doubt; inactive = no such curve, though single readings can be large; an effect the other way counts as inactive or inconclusive. Potency is read from the fitted curve at half-maximal effect.

SMILES	BAZ2B inh	JMJD2A Tudor	Sfp inh	G9a block	HP1b chromo inh	L3MBTL1 inh
CCOC(=O)CN1NC2(CCCC(C)C2)NC1=S (stereo unspecified)	-3.9%	50.1µM*	25.1µM*	10µM*	37.9%	.
Cc1c(NC(=O)c2cc(-c3ccccc3)on2)c(=O)n(-c2ccccc2)n1C	7.8%	100µM*	9.3%	12.3%[59 µM]	-7.5%	.
Cc1cc(C)n(-c2ccc(Oc3ccccc3)c(S(=O)(=O)O)c2)n1	-33.8%	89.1µM*	-7.5%	?	3.2%	.
COc1ccc(N2CCN(C(=O)CCCCCn3c(=O)[nH]c4ccsc4c3=O)CC2)cc1	-21.0%	-25.4%	10.5%	39.8µM*	-16.1%	-12.5%
CN1CCN(c2ncc3nc(-c4ccc(F)cc4)c(=O)n(Cc4cccs4)c3n2)CC1	.	.	-20.5%	11.0%[0.501 µM]	.	.
COc1cc2[nH]c3c(N4CCN(c5ccccn5)CC4)ncnc3c2cc1OC	?	-28.1%	9.6%	44.7µM*	-8.8%	-1.3%
COc1cccc(C2CNC3(CCCC(C)C3)c3[nH]c4ccccc4c32)c1OC (stereo unspecified)	44.7µM*	?	-22.7%	?	4.9%	.
CN(C)CCCN(C(=O)c1ccc2ccccc2c1)c1nc2cc3c(cc2s1)OCO3	?	?	-4.9%	?	4.2%	.
CCOC(=O)c1[nH]c(=O)[nH]c1CSc1nc(C)cc(C)n1	-10.4%	1.2%	-21.5%	?	63.1%	.
COc1ccc(OC)c(C2Nc3c(C)cc(C)cc3-c3cc(C)nn32)c1 (stereo unspecified)	?	?	.	-37.0%[59 µM]	-14.7%	.
CSc1ccc(CN(C)CCc2ccccn2)cc1	31.6µM*	25.1µM*	50.1µM*	.	?	1.9%
O=c1c2c3c(sc2n(Cc2cc(=O)n4ccccc4n2)c(=O)n1-c1ccccc1)CCC3	-0.8%	-11.9%	.	-4.6%[59 µM]	42.3%	.
Cc1sc2nc(CSc3nc4ccccc4s3)[nH]c(=O)c2c1C	?	.	-0.4%	8.91µM*	.	?
CCOC(=O)c1[nH]c2ccc(OC)cc2c1NC(=O)/C=C/c1ccc2c(c1)OCO2	-28.2%	-13.2%	6.2%	-15.7%[59 µM]	41.6%	-2.4%
CCc1ccc(OCC(=O)NNC(=S)NC(=O)C2CC2)c(Br)c1	?	?	15.4%	10µM*	10.5%	.
CSc1ccccc1NC(=O)c1cnccn1	0.3%	-23.8%	-27.3%	25.1µM*	6.4%	0.3%
C=C(C)Cn1c(=O)c2c(nc3n2CCN3c2ccc(F)cc2)n(C)c1=O	-26.7%	-30.3%	.	?	1.7%	.
Cc1nn(-c2ccccc2)c2c1N(CCCC(=O)NCc1ccc(OC(C)C)cc1)C(=O)CS2	-12.0%	-24.7%	.	6.3%[59 µM]	4.2%	.
O=C(O)CSc1sc(=S)sc1SCC(=O)O	-29.2%	?	79.4µM*	44.7µM*	-0.1%	0.4%
Cn1c(=O)c2c(nc(N3CCCCCC3)n2Cc2cccc3ccccc23)n(C)c1=O	?	?	?	-17.3%	?	-4.7%
CCN(CC)CCN(CC)Cc1ccccc1Br	-12.0%	-1.9%	4.4%	50.1µM*	35.1%	8.6%
CC(=N\NC(=O)c1ccc([N+](=O)[O-])cc1)/C(=N/O)C(=O)Nc1ccccc1	50.1µM*	-10.9%	0.2%	.	32.9%	.
O=C(NCc1ccco1)c1ccc2c(c1)N(Cc1ccccc1F)C(=O)c1ccccc1S2=O (stereo unspecified)	?	-18.9%	.	-47.5%[59 µM]	10.5%	.
Cc1cc(C)c(NC(=O)CN2C(=O)c3cccnc3Oc3ccc(C)cc32)c(C)c1	-1.3%	-3.2%	.	5.8%[59 µM]	33.4%	.
O=S(=O)(c1ccc(Cl)cc1)N1CCN(C2CCN(Cc3ccccc3)CC2)CC1	0.2%	-20.0%	12.8%	-6.4%	4.3%	.
SMILES	BAZ2B inh	JMJD2A Tudor	Sfp inh	G9a block	HP1b chromo inh	L3MBTL1 inh
Cc1cc(C)c(C(=O)Cn2cnc3cc([N+](=O)[O-])ccc3c2=O)cc1C	-16.8%	-30.1%	11.8%	?	3.2%	3.0%
CC12CC[C@@H]3c4ccc(OS(=O)(=O)O)cc4CC[C@H]3C1CCC2=O (stereo partly specified)	.	.	19.9%	14.4%[21.5 µM]	.	.
CS(=O)(=O)CC[C@@H](C(=O)NCCc1ccccc1)N1Cc2ccccc2C1=O	-6.1%	-5.4%	.	5.7%[59 µM]	31.7%	.
OC(CN1CCNCC1)Cn1c2ccccc2c2ccccc21 (stereo unspecified)	-18.8%	-27.9%	0.1%	50.1µM*	12.4%	.
CCN(CC)C(=S)NC(=O)Cc1ccccc1	-17.2%	0.0%	1.9%	14.4%	46.8%	-9.4%
Cc1ccc(OCC(=O)NCCN2CCOCC2)cc1C	-7.0%	-3.5%	-12.3%	.	20.3%	10.8%
CC(=O)Nc1sc(N/N=C\c2ccccc2)nc1-c1cccs1	?	20µM*	50.1µM*	11.2µM*	50.1µM*	-4.5%
O=c1cc(N=Nc2ccc(Cl)cc2)[nH]c(=O)[nH]1	1.7%	-7.0%	-27.0%	44.7µM*	22.9%	7.8%
COCC(C)Nc1ccc(S(=O)(=O)N2CCCC2)cc1[N+](=O)[O-] (stereo unspecified)	-17.3%	-17.2%	-0.5%	21.4%[59 µM]	-8.6%	.
Cc1ccccc1CS(=O)(=O)c1nnc([C@H](CC(C)C)NC(=O)OC(C)(C)C)o1	4.6%	-24.1%	22.4µM*	35.5µM*	20.8%	4.4%
O=C(C1CC1)N1CCc2cc(Br)cc(S(=O)(=O)N3CCCCCC3)c21	4.8%	-8.8%	9.5%	-37.5%	36.6%	6.5%
c1ccc2c(c1)CCN(C1CCCCC1)C2	79.4µM*	25.1µM*	-2.7%	20µM*	?	5.3%
Cc1cccc(NC(=S)Nc2cccc(C(F)(F)F)c2)n1	-6.2%	-7.6%	-6.7%	7.1%[59 µM]	53.3%	1.6%
COc1ccccc1NC(=O)Cc1ccsc1	-2.1%	-4.1%	4.8%	5.4%	46.6%	.
CCCCNC(=O)CCC(=O)Nc1ccc2nc(N3CCN(C)CC3)cc(C)c2c1	-19.7%	-20.4%	3.3%	-9.4%[59 µM]	11.7%[57 µM]	.
CC(=O)Nc1sc(N/N=C\c2ccco2)nc1-c1cccs1	?	?	17.8µM*	5.62µM*	14.1µM*	-23.6%
CCOC(=O)c1cccc(NC(=O)CSc2ncc3c(n2)-c2ccc(Cl)cc2N(Cc2ccccc2)S3(=O)=O)c1	-9.3%	-13.3%	.	?	-5.0%	.
COc1ccc(OC)c(CNS(=O)(=O)c2cc(-c3onc(C)c3C)ccc2C)c1	-17.4%	-10.1%	.	-3.3%[59 µM]	21.2%	.
